Data from PubChem BioAssay AID1159580 (chemical genetic matrix, 2015).
Out of some 5,500 compounds screened, about 2,000 (36%) were called active. Roughly 18% stayed inconclusive and do not appear here. Rule as the data show it: active = normalized growth mostly below about 0.91 (no sharp cut-off); inconclusive = no clear call, values can overlap the other calls; inactive = mostly above about 0.92. Some of the results follow.

Experiment: chemical genetic growth profiling, strain panel (AID 1159580);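 also: tested at 20 µM; growth read once vehicle control cultures reached saturation at 30 °C; 1 = growth at the plate median or of vehicle wells; lower values mean less growth of the strain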
Conditions: growth OD

Measured: normalized growth

C[C@@H]1C(=O)O[C@H]2[C@H]1CC[C@@]1(C)C=CC(=O)[C@@]3(C)O[C@@]213
inactive: S. cerevisiae deletion strains, locus YKL009W, strain mrt4, active compounds read low 1.03 | S. cerevisiae deletion strains, locus YKL068W, active compounds read low 1.01 | S. cerevisiae deletion strains, locus YKL085W, strain MDH1 (second series), active compounds read low 1.01 | S. cerevisiae deletion strains, locus YKL085W, strain MDH1, active compounds read low 1.01 | S. cerevisiae deletion strains, locus YKL160W, strain elf1, active compounds read low 0.963 | S. cerevisiae deletion strains, locus YKL190W, strain CNB1, active compounds read low 1.01 | S. cerevisiae deletion strains, locus YKR001C, strain vps1, active compounds read low 1 | S. cerevisiae deletion strains, locus YKR026C, strain gcn3, active compounds read low 1.01 | S. cerevisiae deletion strains, locus YKR091W, strain srl3, active compounds read low 1 | S. cerevisiae deletion strains, locus YLL001W, strain dnm1, active compounds read low 1.02 | S. cerevisiae deletion strains, locus YLL026W, active compounds read low 1.01 | S. cerevisiae deletion strains, locus YLL041C, strain sdh2, active compounds read low 1.01 | S. cerevisiae deletion strains, locus YLR027C, strain aat2, active compounds read low 1.02 | S. cerevisiae deletion strains, locus YLR039C, strain RIC1, active compounds read low 0.994 | S. cerevisiae deletion strains, locus YLR058C, strain SHM2, active compounds read low 1.01 | S. cerevisiae deletion strains, locus YLR102C, strain apc9, active compounds read low 1.01 | S. cerevisiae deletion strains, locus YLR113W, strain HOG1, active compounds read low 1.03 | S. cerevisiae deletion strains, locus YLR221C, strain rsa3, active compounds read low 1.01 | S. cerevisiae deletion strains, locus YLR258W, strain gsy2, active compounds read low 1.03 | S. cerevisiae deletion strains, locus YLR262C, strain YPT6 (second series), active compounds read low 0.996 | S. cerevisiae deletion strains, locus YLR262C, strain YPT6, active compounds read low 0.997 | S. cerevisiae deletion strains, locus YLR268W, strain sec22, active compounds read low 1.04 | S. cerevisiae deletion strains, locus YLR320W, strain mms22, active compounds read low 1.03 | S. cerevisiae deletion strains, locus YLR330W, strain CHS5, active compounds read low 1.01 | S. cerevisiae deletion strains, locus YLR342W, strain FKS1 (second series), active compounds read low 1.01 | S. cerevisiae deletion strains, locus YLR342W, strain FKS1, active compounds read low 1.01 | S. cerevisiae deletion strains, locus YLR357W, strain rsc2, active compounds read low 1.02 | S. cerevisiae deletion strains, locus YLR370C, strain arc18, active compounds read low 1.02 | S. cerevisiae deletion strains, locus YLR371W, strain rom2, active compounds read low 1.03 | S. cerevisiae deletion strains, locus YLR384C, strain iki3, active compounds read low 1 | S. cerevisiae deletion strains, locus YLR418C, strain cdc73, active compounds read low 1.05 | S. cerevisiae deletion strains, locus YML016C, strain PPZ1, active compounds read low 1.01 | S. cerevisiae deletion strains, locus YML032C, strain rad52, active compounds read low 1.01 | S. cerevisiae deletion strains, locus YML120C, strain ndi1, active compounds read low 1.03 | S. cerevisiae deletion strains, locus YML124C, strain tub3, active compounds read low 1.02 | S. cerevisiae deletion strains, locus YMR058W, strain fet3, active compounds read low 1.03 | S. cerevisiae deletion strains, locus YMR078C, strain ctf18, active compounds read low 1.02 | S. cerevisiae deletion strains, locus YMR125W, strain sto1, active compounds read low 0.999 | S. cerevisiae deletion strains, locus YMR129W, active compounds read low 1.03 | S. cerevisiae deletion strains, locus YMR205C, strain PFK2, active compounds read low 1.02 | S. cerevisiae deletion strains, locus YMR223W, strain ubp8, active compounds read low 1.01 | S. cerevisiae deletion strains, locus YMR231W, strain pep5, active compounds read low 1.01 | S. cerevisiae deletion strains, locus YMR263W, strain SAP30, active compounds read low 1.02 | S. cerevisiae deletion strains, locus YMR307W, strain GAS1, active compounds read low 1 | S. cerevisiae deletion strains, locus YNL067W, strain RPL9B, active compounds read low 1.02 | S. cerevisiae deletion strains, locus YNL071W, strain lat1, active compounds read low 1 | S. cerevisiae deletion strains, locus YNL128W, strain TEP1, active compounds read low 1.03 | S. cerevisiae deletion strains, locus YNL153C, strain GIM3, active compounds read low 1.02 | S. cerevisiae deletion strains, locus YNL183C, strain NPR1, active compounds read low 0.974 | S. cerevisiae deletion strains, locus YNL209W, strain ssb2, active compounds read low 1.01 | S. cerevisiae deletion strains, locus YNL233W, strain BNI4, active compounds read low 1.03 | S. cerevisiae deletion strains, locus YNL248C, strain rpa49, active compounds read low 1.03 | S. cerevisiae deletion strains, locus YNL250W, strain rad50, active compounds read low 1.03 | S. cerevisiae deletion strains, locus YNL271C, strain bni1, active compounds read low 1.01 | S. cerevisiae deletion strains, locus YNL298W, strain CLA4, active compounds read low 1.01 | S. cerevisiae deletion strains, locus YNL307C, strain MCK1, active compounds read low 1.03 | S. cerevisiae deletion strains, locus YNL322C, strain KRE1 (second series), active compounds read low 1 | S. cerevisiae deletion strains, locus YNL322C, strain KRE1, active compounds read low 1.01 | S. cerevisiae deletion strains, locus YNR049C, strain mso1, active compounds read low 1.04 | S. cerevisiae deletion strains, locus YNR052C, strain pop2, active compounds read low 1.01 | S. cerevisiae deletion strains, locus YOL006C, strain TOP1, active compounds read low 1.04 | S. cerevisiae deletion strains, locus YOL012C, strain htz1 0.788 | S. cerevisiae deletion strains, locus YOL147C, strain pex11, active compounds read low 1.01 | S. cerevisiae deletion strains, locus YOR001W, strain rrp6, active compounds read low 1.05 | S. cerevisiae deletion strains, locus YOR061W, strain CKA2, active compounds read low 1.02 | S. cerevisiae deletion strains, locus YOR069W, strain VPS5, active compounds read low 1.01 | S. cerevisiae deletion strains, locus YOR070C, strain gyp1, active compounds read low 1.01 | S. cerevisiae deletion strains, locus YOR080W, strain dia2, active compounds read low 1 | S. cerevisiae deletion strains, locus YOR083W, strain WHI5, active compounds read low 1 | S. cerevisiae deletion strains, locus YOR106W, strain vam3, active compounds read low 0.999 | S. cerevisiae deletion strains, locus YOR136W, strain idh2, active compounds read low 1.02 | S. cerevisiae deletion strains, locus YOR144C, strain elg1, active compounds read low 1.02 | S. cerevisiae deletion strains, locus YOR184W, strain ser1, active compounds read low 1.03 | S. cerevisiae deletion strains, locus YOR231W, strain MKK1, active compounds read low 1.04 | S. cerevisiae deletion strains, locus YOR265W, strain rbl2, active compounds read low 1.03 | S. cerevisiae deletion strains, locus YOR270C, strain vph1, active compounds read low 1.1 | S. cerevisiae deletion strains, locus YOR290C, strain snf2, active compounds read low 1.02 | S. cerevisiae deletion strains, locus YOR316C, strain cot1, active compounds read low 1.02 | S. cerevisiae deletion strains, locus YPL051W, strain arl3, active compounds read low 1.02 | S. cerevisiae deletion strains, locus YPL055C, strain LGE1, active compounds read low 1.06 | S. cerevisiae deletion strains, locus YPL078C, strain atp4, active compounds read low 1.02 | S. cerevisiae deletion strains, locus YPL106C, strain sse1, active compounds read low 1.01 | S. cerevisiae deletion strains, locus YPL240C, strain hsp82, active compounds read low 1.01 | S. cerevisiae deletion strains, locus YPL241C, strain CIN2, active compounds read low 1 | S. cerevisiae deletion strains, locus YPL256C, strain CLN2, active compounds read low 1.03 | S. cerevisiae deletion strains, locus YPR119W, strain clb2, active compounds read low 1.01 | S. cerevisiae deletion strains, locus YPR141C, strain kar3, active compounds read low 1.02 | S. cerevisiae deletion strains, locus YPR163C, strain tif3, active compounds read low 1.02 | S. cerevisiae deletion strains, locus YPR167C, strain met16, active compounds read low 1.02 | S. cerevisiae deletion strains, strain wtn01, active compounds read low 1.03 | S. cerevisiae strains, strain wild type, active compounds read low 1.02
